Assay results from the supplement of paper PMC3545927.
The other results are listed elsewhere or left out. How many sequences the whole screen found active is unknown.

Target: furin, P09958
Experiment: furin cleavage Z-score vs untreated control; higher = more cleavage, active = 3.5 or more, inactive = 1 or less, 8 variable residues between constant flanks
Procedure: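 Multiplexed peptide-cDNA fusion cleavage assay. 8-mer variable peptides flanked by constant Cys-Ala (N-term) and Ala-Gly-Asn-Ala-Ser-Ala-Ser-Ala (C-term) and conjugated to a cDNA oligonucleotide were bead-immobilised via the N-terminus. They were treated with purified furin at a 1:10 enzyme:substrate ratio in 50 mM HEPES pH 7.5, 1 mM CaCl2, 100 mM NaCl for 7.5, 15 or 30 min. Released cDNA was counted by next-generation sequencing, and log counts versus no-furin controls were lowess-adjusted and converted to robust Z-scores.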

Sequence of furin, P09958 (P09958 whole entry): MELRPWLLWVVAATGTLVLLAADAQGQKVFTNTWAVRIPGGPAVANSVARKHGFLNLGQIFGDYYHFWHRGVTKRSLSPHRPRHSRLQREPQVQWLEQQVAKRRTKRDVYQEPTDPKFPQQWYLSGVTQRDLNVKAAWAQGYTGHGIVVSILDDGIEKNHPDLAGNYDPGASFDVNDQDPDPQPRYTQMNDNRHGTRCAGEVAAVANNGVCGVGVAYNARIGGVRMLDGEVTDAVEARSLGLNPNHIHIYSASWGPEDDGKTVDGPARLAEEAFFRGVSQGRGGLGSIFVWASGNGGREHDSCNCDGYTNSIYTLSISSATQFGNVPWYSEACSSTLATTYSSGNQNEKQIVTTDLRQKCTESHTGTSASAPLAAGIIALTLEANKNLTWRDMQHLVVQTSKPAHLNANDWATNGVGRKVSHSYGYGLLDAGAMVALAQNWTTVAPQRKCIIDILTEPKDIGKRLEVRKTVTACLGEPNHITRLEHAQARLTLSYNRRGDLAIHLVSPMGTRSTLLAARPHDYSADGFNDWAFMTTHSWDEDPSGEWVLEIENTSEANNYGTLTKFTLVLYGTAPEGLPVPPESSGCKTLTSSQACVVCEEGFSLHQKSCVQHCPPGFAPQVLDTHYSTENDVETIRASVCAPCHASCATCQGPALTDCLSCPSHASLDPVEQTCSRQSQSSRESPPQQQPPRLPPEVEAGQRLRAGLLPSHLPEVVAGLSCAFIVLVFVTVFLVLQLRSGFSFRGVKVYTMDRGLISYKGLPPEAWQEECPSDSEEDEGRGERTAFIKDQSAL

Row | Sequence | furin cleavage Z-score (7.5 min) | furin cleavage Z-score (15 min) | furin cleavage Z-score (30 min)
1 | CAVVPCHRPSAGNASASA [HC2310] | 0.864 (inactive) | 0.937 (inactive) | 1.82
2 | CADSLNTGWLAGNASASA [HC376] | -0.896 (inactive) | 0.0514 (inactive) | -1.36 (inactive)
3 | CAAGLFYHHKAGNASASA [HC380] | -0.0785 (inactive) | -0.406 (inactive) | 0.464 (inactive)
4 | CATTPCSESWAGNASASA [HC1892] | -1.68 (inactive) | -0.885 (inactive) | 0.194 (inactive)
5 | CAKKKCDELAAGNASASA [HC859] | 0.206 (inactive) | -0.587 (inactive) | -1.61 (inactive)
6 | CADAELIEANAGNASASA [HC1272] | 1.56 | 1.04 | 0.698 (inactive)
7 | CAPVRRRGDSAGNASASA [HC731] | -0.373 (inactive) | 0.103 (inactive) | -0.876 (inactive)
8 | CADVSRARRVAGNASASA [FS-1519] | 0.954 (inactive) | 1.02 | 1.74
9 | CAPVRRWRRVAGNASASA [FS-1247] | 9.64 (active) | 9.32 (active) | 6.63 (active)
10 | CAGLDRLRRVAGNASASA [FS-1126] | 0.977 (inactive) | 1.09 | 1.81
11 | CAYLRRRRRVAGNASASA [FS-391] | 9.87 (active) | 10.2 (active) | 8.18 (active)
12 | CAGLGRRRRVAGNASASA [FS-1127] | 6.73 (active) | 8.39 (active) | 7.41 (active)
13 | CAYINRKKKVAGNASASA [FS-633] | -0.8 (inactive) | -0.697 (inactive) | -0.973 (inactive)
14 | CATTPCSHSWAGNASASA [HC1895] | -0.676 (inactive) | 1.01 | -1.05 (inactive)
15 | CASIYPGHITAGNASASA [HC314] | -1.99 (inactive) | -1.12 (inactive) | 0.0447 (inactive)
16 | CALTSMLTDPAGNASASA [HC1246] | -0.19 (inactive) | -0.57 (inactive) | -0.448 (inactive)
17 | CAHTPCSGSWAGNASASA [HC1835] | -0.934 (inactive) | -0.656 (inactive) | -1.49 (inactive)
18 | CAAQAPPPSWAGNASASA [HC959] | -0.328 (inactive) | 0.141 (inactive) | -1.2 (inactive)
19 | CAINKRVKRDAGNASASA [FS-253] | 7.21 (active) | 5.79 (active) | 4.98 (active)
20 | CAANHVVKRDAGNASASA [FS-642] | 8.87 (active) | 11.8 (active) | 8.5 (active)
21 | CAGQSWVKRDAGNASASA [FS-331] | 1.45 | 0.512 (inactive) | 1.11
22 | CATHINSVWKAGNASASA [HC1429] | -0.832 (inactive) | -2.14 (inactive) | -0.179 (inactive)

Row | Sequence | furin cleavage Z-score (7.5 min) | furin cleavage Z-score (15 min) | furin cleavage Z-score (30 min)
23 | CAEVPTSTWVAGNASASA [HC2199] | 0.334 (inactive) | -2.59 (inactive) | -0.0938 (inactive)
24 | CATQPCSGSWAGNASASA [HC1862] | 0.195 (inactive) | -1.61 (inactive) | 0.946 (inactive)
25 | CAEVPCHLPSAGNASASA [HC2365] | 0.888 (inactive) | 0.887 (inactive) | 2.28
26 | CAPQSRGRREAGNASASA [FS-476] | 13.1 (active) | 13.2 (active) | 8.24 (active)
27 | CAGSGPDQRPAGNASASA [HC399] | -0.948 (inactive) | 0.971 (inactive) | -0.827 (inactive)
28 | CAGSNRKVREAGNASASA [FS-435] | 10.8 (active) | 11.2 (active) | 7.92 (active)
29 | CAPVLRGQAGAGNASASA [FS-3180] | -0.625 (inactive) | 0.202 (inactive) | -0.205 (inactive)
30 | CAGCVPCVREAGNASASA [HC273] | 0.467 (inactive) | 0.158 (inactive) | 1.81
31 | CAGSMRANRIAGNASASA [FS-1128] | -0.706 (inactive) | 0.0659 (inactive) | 0.059 (inactive)
32 | CAGSKRSRREAGNASASA [FS-1207] | 11.5 (active) | 11.8 (active) | 7.54 (active)
33 | CAPESRKRREAGNASASA [FS-368] | 13.9 (active) | 14.4 (active) | 11.3 (active)
34 | CAGQKRSRSRAGNASASA [FS-2862] | 0.426 (inactive) | -2.34 (inactive) | 0.754 (inactive)
35 | CAPVVFSQMEAGNASASA [HC647] | 1.38 | 1.32 | 0.561 (inactive)
36 | CAGFLRKRREAGNASASA [FS-426] | 11.1 (active) | 11.2 (active) | 8.58 (active)
37 | CAYPKRSAGEAGNASASA [FS-2117] | -0.54 (inactive) | -0.564 (inactive) | 0.202 (inactive)
38 | CAPPRRQRRGAGNASASA [FS-1050] | 0.924 (inactive) | 0.828 (inactive) | 1.23
39 | CANCLRQRRGAGNASASA [FS-465] | -0.759 (inactive) | -0.337 (inactive) | -0.511 (inactive)
40 | CAWQRRQRRGAGNASASA [FS-896] | 6 (active) | 6.49 (active) | 5.96 (active)
41 | CADGNRQVRGAGNASASA [FS-981] | 0.00638 (inactive) | -1.04 (inactive) | 0.17 (inactive)
42 | CALNNRQIRGAGNASASA [FS-1136] | 3.62 (active) | 5.07 (active) | 5.04 (active)
43 | CAKWLRFIRGAGNASASA [FS-1022] | 2.09 | 0.354 (inactive) | 3.09
44 | CATKNRQRRGAGNASASA [FS-1094] | 6.87 (active) | 7.34 (active) | 5.71 (active)
